Bioassay records from PubChem.
Only some compounds are listed: those with a hit (about 2.8% of all), similar ones and a draw of the others.
KDM5B inh – KDM5B demethylase inhibition; KDM5B demethylase, FDH-coupled NADH fluorescence (FDH is formaldehyde dehydrogenase); Potency, µM (titrated, usually from 57.7 µM), most hits filed as inhibitors; 220,000 compounds, 2.6% hits; AID 1347165; active means well fitted inhibition curve with a large enough effect; inconclusive means small, poorly fitted or top-dose-only effect; inactive means no such curve, though single readings can be large or run the other way; further: nearly all actives have a fitted effect of over 70% in size
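Compound dilutions met 200 nM (final) KDM5BΔAP for 10 min at room temperature before substrate addition. The substrate mix held 12.5 µM H3K4me3 with cofactors 25 µM α-ketoglutarate and 50 µM Fe²⁺. NADH signal gain over 30 min defined activity.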
IP6K1 inhibitor – blocks human inositol hexakisphosphate kinase 1; Q92551; IP6K1 kinase, ADP-Glo luminescence, 2 h; active compounds read low; activity change, % (series mostly up to about 58 µM); 140,000 compounds, 0.81% hits; AID 1645851; in the data active means activity change below about -25%
Target sequence (Q92551 whole entry, looked up): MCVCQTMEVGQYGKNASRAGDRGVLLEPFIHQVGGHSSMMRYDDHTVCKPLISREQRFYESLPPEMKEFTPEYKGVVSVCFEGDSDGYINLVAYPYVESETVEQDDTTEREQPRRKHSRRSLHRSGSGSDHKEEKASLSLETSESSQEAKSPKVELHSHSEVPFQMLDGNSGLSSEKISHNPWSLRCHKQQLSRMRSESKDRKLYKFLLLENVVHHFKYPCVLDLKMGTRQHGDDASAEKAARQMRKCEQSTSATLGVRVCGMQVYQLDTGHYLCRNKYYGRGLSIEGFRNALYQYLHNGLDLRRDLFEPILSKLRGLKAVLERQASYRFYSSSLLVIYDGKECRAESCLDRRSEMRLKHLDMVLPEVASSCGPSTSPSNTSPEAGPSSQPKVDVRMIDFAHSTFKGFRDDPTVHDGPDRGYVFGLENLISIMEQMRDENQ
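ADP-Glo luminescence measures ADP made by human IP6K1 during a 2 h RT reaction with ATP/IP6 (mix at 1.3 mM/130 uM); top library doses 57.5 and 19.1 uM final.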
Numbers stand for hits; - = inactive; ? = inconclusive; . = not tested or not shown.

SMILES	KDM5B inh	IP6K1 inhibitor
Cn1nccc1CN1CCC2(CC1)CC(=O)c1ccccc1O2	28µM	-
Cn1ncc2c(C(=O)N3CCN(Cc4ccccc4)CC3)cc(-c3ccccc3)nc21	.	-
Cc1ccc2c(CN3CCN(c4ccccn4)CC3)cc(=O)oc2c1C	-	.
CCNc1nc(-c2ccc3c(c2)CCC(=O)N3)cs1	-	.
COc1ccccc1-c1cccc(CN2CCC(N[S+](=O)([O-])c3ccc(C)cc3)CC2)c1	.	-
COc1ccc(-c2nc(CC3CCN(C(=O)c4ccoc4)C3)no2)cc1 (centres undefined)	.	-
N#Cc1cccc(N2CCC3(CCC(=O)N(CC4CCCO4)C3)CC2)n1 (centres undefined)	25.1µM	-
COc1cccc(-c2nc3cnccn3c2NCCC(=O)N2CCN(C)CC2)c1	28µM	-
COc1ncccc1-c1cnc2[nH]cc(CC(=O)Nc3ccncc3)c2c1	39.8µM	-
CCCNC(=O)CN(C)C(=O)c1cc2ccccc2n1CC	-	.
Cc1ccc(-c2cccc(COc3cnc4c(ccn4CC(=O)O)c3)c2)cc1	35.5µM	-
CN(Cc1cccc2[nH]ccc12)C1CCc2nn(CC3CC3)c(=O)n2CC1 (centres undefined)	25µM	-
O=C(NC1CCCCCC1)C1CC(=O)N(c2n[nH]c3cccc(F)c23)C1 (centres undefined)	32µM	-
Cc1cccc(-c2[nH]ncc2CNC(=O)c2cccc(N(C)C)c2)c1	28.2µM	-
N#Cc1cccc(C(=O)N2CCC(N3C(=O)[C@H]4CN(Cc5ccccc5)C[C@H]4C3=O)CC2)c1	.	-
CN(C)C[C@@H]1CN(c2ncccn2)C[C@H]1NS(=O)(=O)c1ccc(Cl)cc1	28.2µM	-
Cn1cc(-c2ccc(O)c(F)c2)c2nc(COc3ccc(Cl)cc3)cn2c1=O	20µM	-
O=C(NC1CC(c2nnc(CO)n2C2CC2)C1)c1nc2ccccc2[nH]1 (centres undefined)	32µM	-
CN(C)c1cccc(-c2cnc(Nc3ccncc3)c3c2CCO3)c1	28.2µM	-
COCc1cn2c(=O)n(C)cc(-c3ccnc(OC)c3)c2n1	31.6µM	-
CCN(CCc1ccncc1)S(=O)(=O)c1cc(N2C(=O)CCS2(=O)=O)ccc1OC	-	.
CN(C)C[C@@H]1CN(C2CCOCC2)C[C@H]1NC(=O)Cc1ccc(F)cc1	?	-
CCN(Cc1ccc(OC)c(OC)c1)C(=O)c1cc(C)nc2ccccc12	-	.
OC[C@@H]1CN(Cc2cccc3[nH]ccc23)C[C@H]1c1ccncc1	25µM	-
CCOC(=O)[C@@H]1[C@@H](O)C(=O)N(Cc2ccccc2)C12CCN(C(=O)c1ccc(C(C)(C)C)cc1)CC2	.	-
SMILES	KDM5B inh	IP6K1 inhibitor
O=C(NC1CCCCCC1)C1CC(c2cccc(F)c2)=NO1 (centres undefined)	-	.
OCCC1CN(c2cc(C(F)(F)F)ccn2)CCN1CC1CCCCC1 (centres undefined)	22µM	-
CCn1cc(S(=O)(=O)N2CC3(CCCCC3)CC2COc2ccc(OC)cc2)cn1 (centres undefined)	.	-
Cc1ccc(CN2CCn3c(nn(-c4ccc([N+](=O)[O-])cc4)c3=O)C2)cc1	?	-
CCOC(=O)c1c(C)[nH]c(C(=O)OCc2ccc(C(=O)OC)cc2)c1C	-	.
O=C(NCc1ccc(Cl)nc1)c1ccn2nccc2c1	-	-
COc1ccc(Nc2c(-c3cccc(O)c3)nc3cnccn23)cc1	-	-
CC(C)NC(=O)c1nc(-c2cccc(C(F)(F)F)c2)c2ccccn12	?	-
COc1ccccc1-c1nnc([C@H]2CCN(Cc3ncc[nH]3)C2)o1	40µM	-
CC(=O)Nc1ccc(CN2CCC3(CC2)CC(=O)c2ccc(Cl)cc2O3)cc1	-	-
O=C(O)C1(c2ccccc2)CCN(S(=O)(=O)c2ccccc2)CC1	-	-
Nc1n[nH]c(CNc2cc(-c3ccc(F)cc3)nc3ccnn23)n1	28.2µM	-
CCOC(=O)N1CCC(NC(=O)c2cc3ccc(OC)cc3[nH]2)CC1	-	.
COc1ccc(C(CC(=O)NCc2ccco2)Sc2n[nH]c(-c3ccc(F)cc3)n2)cc1 (centres undefined)	-	.
O=C(NCC1CCCCC1)C1CCCN(c2ccnc3ccnn23)C1 (centres undefined)	.	-
O=C(c1ccc2nnc(-c3ccc(Cl)cc3Cl)n2c1)N1CCOCC1	.	-
CNc1ccc(C(=O)N2CCC(CCn3cccn3)CC2)cn1	22.4µM	-
C#CCNC(=O)c1cc(-c2cccc(OC)c2)nc2c1cnn2C	.	-
O=C(NCc1nnc2n1C(C(=O)O)CC2)C1CCCC1 (centres undefined)	?	-
COC[C@@H]1[C@H](C(=O)Nc2ccc(OC)nc2)CCC(=O)N1C	?	-
C=C[C@]1(C)C[C@H](O)[C@@H]2[C@H](OC(=O)[C@@H]2C)C1/C(C)=C/O[C@@H]1O[C@H](CO)[C@@H](O)[C@H](O)[C@H]1O (some centres undefined)	.	-
COc1ccc(CC(=O)NC2CCN(C(=O)c3ccc(-c4ccccc4OC)cc3)CC2)cc1	.	-
CCOC(=O)[C@@H]1[C@@H](O)C(=O)N(C)C12CCN(C(=O)OC)CC2	.	-
CCc1ccc(-c2nc(C3CC(=O)N(c4ccc(C)cc4)C3)no2)cc1 (centres undefined)	-	-
O=C(CCC[C@H]1NC[C@@H]2C[C@H]1CN(Cc1ccccc1)C2)N1CCN(C2CCCC2)CC1	-	-
SMILES	KDM5B inh	IP6K1 inhibitor
C[C@@]12CO[C@H](c3ccccc3)C[C@@H]1C[C@H](N1CCN(CCOCc3ccccc3)CC1)C2	.	-
Cc1ccc(-n2nc(C)c([C@@H]3C=C[C@@H](NS(=O)(=O)c4cccs4)C3)c2C)cc1Cl	?	-
CN(C)C[C@@H]1CN(S(C)(=O)=O)C[C@H]1NC(=O)c1ccc2[nH]ccc2c1	?	-
CC(=O)Nc1ccc(CN2CCC3(CC2)CC(=O)c2ccccc2O3)cc1	22µM	-
COc1ccccc1Nc1ccnc(N2CCCC(C(=O)NCC3CC3)C2)n1 (centres undefined)	.	-
Cn1cc(-c2cnc(Nc3ccc(F)cc3)c3c2CCO3)cn1	6.31µM	-
CN(C)C(=O)N1CCN(c2ccc3nnc(-c4ccccc4)n3n2)CC1	.	-
CCCCCNC(=O)c1cc(-c2cccc(OC)c2)nc2c1cnn2C	.	-
O=C(NCCCN1CCOCC1)c1ccc(-c2ccc(N3CCCCCC3)nc2)cc1	25µM	-
Cn1c([C@H]2CCN(Cc3cnc4ccccc4c3)C2)nc2ccccc21	?	-
CCc1noc(-c2ccn3c(CNC(=O)c4cc(F)cc(F)c4)nnc3c2)n1	25µM	-
COC[C@@H]1CN(c2cnccn2)C[C@H]1C(=O)Nc1cccnc1	28µM	-
Cc1cc(C)n(CC(=O)Nc2cc(C(F)(F)F)ccc2Cl)c(=O)c1C#N	-	.
CCCCCNC(=O)c1cc(-c2ccc(C(F)(F)F)cc2)nc2c1cnn2C	.	-
Cc1ccc(CNC2CCCc3c2cnn3Cc2ccccc2)s1 (centres undefined)	-	.
Cc1nc2ncccn2c1C(=O)N1CCC(=O)N(CC2CC2)C(C(C)C)C1 (centres undefined)	28.2µM	-
O=C(C1CCCN1C(=O)c1ccc(C(F)(F)F)cc1)N1CCC(c2nc3ncccc3[nH]2)CC1 (centres undefined)	.	-
O=C(C1CC1)N1CCc2nc(C3CC3)nc(-c3ccc(O)cc3)c2CC1	.	-
Cc1nn(-c2ccccc2)c2c1C(C1CC1)N(C1CN(C(=O)c3ccccn3)C1)C2=O (centres undefined)	.	-
O=C(NCC1CCCCC1)C1CCCCN1Cc1ccc(-c2ccsc2)cc1 (centres undefined)	.	-
O=C(Nc1ccccc1)NC1CCCN(c2ccc3nnc(C4CC4)n3n2)C1 (centres undefined)	.	-
N#Cc1cccc(C(=O)c2ccc3c(c2)OCCO3)c1	-	.
